9 molecules from PubChem BioAssay (NCI) can be followed below.

Test systems include SR leukemia; RPMI-8226 leukemia; OVCAR-8 ovarian; OVCAR-5 ovarian; OVCAR-4 ovarian; IGROV1 ovarian; OVCAR-3 ovarian; HS 578T breast; NCI/ADR-RES ovarian; T-47D breast; BT-549 breast; MDA-MB-435 melanoma; SW-620 colon; MCF7 breast; HCT-116 colon; HCC-2998 colon; KM12 colon; SK-OV-3 ovarian.
Test in all cases: NCI-60 one-dose screen, 48 h (100 = growth as untreated, 0 = no growth, -100 = all killed)
Conditions in all cases: 10 µM

About 83,000 compounds went through this panel and 20% of them were active in at least one assay; those are over-represented in the sample as a whole.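 A percent growth of 40 corresponds to 60% growth inhibition; 0 means no net growth; -100 means all cells died. Active threshold: below 10.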 A number with no mark means an inactive call. Calls of active or inactive are those of the source.

Regarding `COc1ccc(-c2cc(=O)n(-c3nc4ccccc4[nH]3)[nH]2)cc1OC`, the growth in the assay on SR leukemia was 48.6%; in the assay with RPMI-8226 leukemia, 81.4%; with OVCAR-8 ovarian, 64.8%; with OVCAR-5 ovarian, 93.1%; in the assay on OVCAR-4 ovarian it was 93.8%; in the assay on IGROV1 ovarian it was 70.6%. Further, the growth in the assay with OVCAR-3 ovarian is 90.1%; in the assay with HS 578T breast, 48.2%; in the assay with NCI/ADR-RES ovarian it was 20.1%; with T-47D breast, 94.5%; in the assay with BT-549 breast, 76.2%; with MDA-MB-435 melanoma, 50.6%. Further, the growth was 77.8% in the assay with SW-620 colon; 74.4% in the assay with MCF7 breast; 74.6% in the assay on HCT-116 colon; 102% with HCC-2998 colon; 105% in the assay with KM12 colon.

With `CCn1nc(-c2ccccn2)c2cccnc2c1=S`, the growth with SR leukemia is 61.6%; in the assay on RPMI-8226 leukemia it was 55.2%; in the assay with OVCAR-8 ovarian it was 79.5%; with OVCAR-5 ovarian, 97%; in the assay on OVCAR-4 ovarian it was 26.5%; with SK-OV-3 ovarian, 94.7%. Besides, the growth in the assay with OVCAR-3 ovarian is 15.4%; with HS 578T breast it was 96.6%; with NCI/ADR-RES ovarian it was 91.5%; in the assay on T-47D breast, 42%; with BT-549 breast, 104%; in the assay on MDA-MB-435 melanoma it was 81.2%. The growth was 79.4% with SW-620 colon; 7.88% (active) in the assay on MCF7 breast; 17.1% in the assay with HCT-116 colon; 72.4% in the assay on HCC-2998 colon; 72.8% with KM12 colon.

For `COc1ccc(-c2nnc(SC/C(=N\O)c3ccccc3)o2)cc1`, the growth was 100% in the assay with SR leukemia; 88.8% in the assay with RPMI-8226 leukemia; 107% in the assay on OVCAR-8 ovarian; 108% in the assay on OVCAR-5 ovarian; 104% in the assay with OVCAR-4 ovarian; 87.9% with SK-OV-3 ovarian. Also, the growth with OVCAR-3 ovarian was 99.1%; with HS 578T breast, 94%; with NCI/ADR-RES ovarian, 91.2%; in the assay with T-47D breast, 91.8%; in the assay with BT-549 breast, 100%; in the assay on MDA-MB-435 melanoma, 106%. Further, the growth in the assay with SW-620 colon was 103%; in the assay with HCT-116 colon it was 91.6%; in the assay with HCC-2998 colon, 94%; in the assay with KM12 colon, 86.2%.

Take `CCC1(C)OC(=O)NC1=O` (stereo unspecified): the growth in the assay with SR leukemia was 115%; with RPMI-8226 leukemia, 96.6%; in the assay on OVCAR-8 ovarian, 105%; in the assay on OVCAR-5 ovarian, 97.1%; with OVCAR-4 ovarian, 112%; in the assay with SK-OV-3 ovarian, 84%. Moreover, the growth in the assay on OVCAR-3 ovarian was 112%; in the assay with HS 578T breast it was 109%; in the assay with NCI/ADR-RES ovarian it was 95.9%; in the assay with T-47D breast it was 93.8%; in the assay with BT-549 breast, 93.3%; in the assay with MDA-MB-435 melanoma, 112%. The growth in the assay with SW-620 colon was 110%; with MCF7 breast it was 97.7%; in the assay with HCT-116 colon, 87.7%; in the assay on HCC-2998 colon, 99%; in the assay on KM12 colon, 107%.

As to `Cc1cc(/C=C2\SC(=Nc3ccccc3)N(C3CCCC3)C2=O)c(C)n1-c1ccc(Cl)cc1`, the growth was -36.8% (active) in the assay with SR leukemia; -43.3% (active) in the assay with RPMI-8226 leukemia; -38% (active) with OVCAR-8 ovarian; -24.9% (active) in the assay on OVCAR-5 ovarian; -35.3% (active) with OVCAR-4 ovarian; -48.6% (active) with IGROV1 ovarian. The growth in the assay with OVCAR-3 ovarian was -85.1% (active); in the assay with HS 578T breast, -12.8% (active); in the assay on NCI/ADR-RES ovarian, 0.0476% (active); in the assay on T-47D breast it was -49.3% (active); with BT-549 breast, -57.6% (active); in the assay on MDA-MB-435 melanoma it was -82.4% (active). Further, the growth with SW-620 colon is -61.6% (active); in the assay with MCF7 breast it was -56.5% (active); in the assay on HCT-116 colon it was -50.5% (active); in the assay on HCC-2998 colon, -83.8% (active).

Take `CCCCOCC(=O)NC(NP(=O)(N(C)C)N(C)C)C(Cl)(Cl)Cl` (stereo unspecified): the growth is 111% in the assay with SR leukemia; 100% with RPMI-8226 leukemia; 62.8% in the assay on OVCAR-8 ovarian; 109% in the assay with OVCAR-5 ovarian; 116% in the assay on OVCAR-4 ovarian; 124% in the assay with SK-OV-3 ovarian. Further, the growth in the assay on OVCAR-3 ovarian is 98%; with HS 578T breast, 113%; with NCI/ADR-RES ovarian, 105%; in the assay on T-47D breast it was 7.73% (active); with BT-549 breast it was 117%; in the assay on MDA-MB-435 melanoma, 102%. In addition, the growth was 108% in the assay on SW-620 colon; 103% in the assay on MCF7 breast; 96.6% in the assay with HCT-116 colon; 103% in the assay on HCC-2998 colon; 133% with KM12 colon.

With `CC(=O)c1ccc(NCn2nc(-c3ccc(Cl)cc3)oc2=S)cc1`, the growth is 85.1% in the assay with SR leukemia; 105% in the assay on RPMI-8226 leukemia; 105% in the assay on OVCAR-8 ovarian; 85.2% with OVCAR-5 ovarian; 113% in the assay on OVCAR-4 ovarian; 94.4% in the assay with SK-OV-3 ovarian. Also, the growth in the assay with OVCAR-3 ovarian was 108%; with HS 578T breast, 96.2%; in the assay on NCI/ADR-RES ovarian it was 101%; in the assay on T-47D breast, 80%; with BT-549 breast, 99.1%; with MDA-MB-435 melanoma, 105%. For the same molecule, the growth was 104% with SW-620 colon; 95.7% in the assay on MCF7 breast; 93.3% with HCT-116 colon; 99.7% in the assay on HCC-2998 colon; 93.1% in the assay on KM12 colon.

As to `S=c1c2ncccc2c(-c2ccccn2)nn1Cc1ccccn1`, the growth was 87.2% in the assay with SR leukemia; 97.9% with RPMI-8226 leukemia; 106% in the assay with OVCAR-8 ovarian; 111% with OVCAR-5 ovarian; 97.2% in the assay with OVCAR-4 ovarian; 93.5% with SK-OV-3 ovarian. The growth with OVCAR-3 ovarian is 115%; in the assay on HS 578T breast, 111%; with NCI/ADR-RES ovarian it was 103%; with T-47D breast it was 75.5%; in the assay on BT-549 breast it was 79.7%; in the assay on MDA-MB-435 melanoma, 100%. The growth with SW-620 colon was 109%; in the assay on MCF7 breast, 90.7%; with HCT-116 colon, 62%; in the assay with HCC-2998 colon, 91.9%; in the assay on KM12 colon, 103%.

On to `CNC(=O)c1cc(Oc2ccc(NC(=O)Nc3ccc(Cl)c(OC(C)C)c3)c(F)c2)ccn1`, for which the growth in the assay on SR leukemia is 40.8%; with RPMI-8226 leukemia, 26.8%; in the assay with OVCAR-8 ovarian it was 53.9%; in the assay with OVCAR-5 ovarian, 85.3%; with OVCAR-4 ovarian, 24.1%; in the assay with IGROV1 ovarian it was 60.8%. Moreover, the growth with OVCAR-3 ovarian is 58.3%; in the assay on HS 578T breast, 64.6%; in the assay with NCI/ADR-RES ovarian, 56%; in the assay on T-47D breast it was 9.9% (active); in the assay on BT-549 breast it was 75.1%; with MDA-MB-435 melanoma, 43.2%. The growth in the assay with SW-620 colon is 68.2%; with MCF7 breast, 31%; in the assay with HCT-116 colon it was 30.4%; in the assay with HCC-2998 colon, 66.7%; in the assay on KM12 colon, 24.4%.
